PfHsp90 yeast 2 = reduces growth (ATP signal) of yeast expressing P. falciparum Hsp90; S. cerevisiae expressing PfHsp90, BacTiter-Glo ATP, 48 h; yeast lacking PDR1 and PDR3 efflux regulators; inhibition, % at 9.4 µM; 0.32% of 310,000 active;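 active = every replicate shows inhibition above about 80%, whatever the replicate mean, limit read from the data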;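 note: 0% = DMSO neutral controls and 100% = 20 µM radicicol positive controls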
SUMO Mot1 rescue = SUMOylation pathway inhibition by Mot1-301 growth rescue. S. cerevisiae Mot1-301 growth rescue, ATP luminescence, 38.5C; percent above DMSO median, 100 means doubled. growth rescue, % at 18.8 µM. 1% of 320,000 active. AID 2716;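 active = every valid replicate shows activation above 250% relative to neutral control wells; inactive = the rest, any valid replicate at or below 250%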;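 note: OY570 slx delta 5 strain wells were the positive control but not used for scaling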
tim10-1 inh = growth inhibitors of tim10-1 mutant yeast; inhibition, % at 20 µM; 2.2% of 330,000 active; S. cerevisiae tim10-1 ts strain growth, BacTiter-Glo, 24 h;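 active = inhibition of at least 40%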;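 note: mutant grown at 25 °C; 0% = DMSO wells with yeast and 100% = wells holding no yeast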
tim23-1 inh = growth inhibitors of tim23-1 mutant yeast. AID 463212. S. cerevisiae tim23-1 growth, BacTiter-Glo luminescence, 24 h. 1.3% of 330,000 active. inhibition, % at 20 µM;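 active = growth inhibition of the mutant yeast at or above 50%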;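 note: temperature-sensitive mutant grown at 25 °C; plate controls were DMSO-treated mutant yeast for no effect and medium wells lacking yeast for full effect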
TIM10 inh = growth inhibitors of TIM10 yeast strain. S. cerevisiae TIM10 strain growth, BacTiter-Glo luminescence, 24 h. inhibition, % at 10 µM. 1.4% of 330,000 active;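 active = inhibition of 40% or more at the single tested concentration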;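 note: wild-type TIM10 isogenic control strain grown at permissive 25 °C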
tim10-1 conf = tim10-1 yeast growth inhibition, confirmed. 56% of 7,400 active. S. cerevisiae tim10-1 ts strain growth, BacTiter-Glo, 24 h. shares compounds with tim10-1 inh. inhibition, % at 20 µM. AID 463213;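 active = inhibition of yeast growth at or above a set limit in either of two repeat tests at 20 µM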;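 note: tim10-1 mutant grown at permissive 25 °C to find synthetic lethal compounds; 0% = DMSO yeast wells and 100% = medium wells without yeast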
Starred values were filed as active, the others as inactive. An excerpt weighted towards active compounds, which were near 4.4% of everything screened.

Screening Cc1ccc(S(=O)(=O)N2CCCCC2CCNC(=O)C(=O)NCc2ccco2)cc1 (centres undefined) returned PfHsp90 yeast 2 -13, SUMO Mot1 rescue 14, tim10-1 inh 42*, tim23-1 inh 37, TIM10 inh 1 and tim10-1 conf 13.
Cc1ccc(CN(Cc2ccco2)C(=S)Nc2ccccc2C)cc1 was read as PfHsp90 yeast 2 11, SUMO Mot1 rescue 7, tim10-1 inh 42*, tim23-1 inh 10, TIM10 inh 10 and tim10-1 conf 26.
For Cc1ccccc1-c1n[nH]c(=S)n1Cc1ccccc1 the results were PfHsp90 yeast 2 2, SUMO Mot1 rescue -8, tim10-1 inh 40*, tim23-1 inh 5, TIM10 inh 26 and tim10-1 conf 16.
CCCNC(=O)C(Cc1ccc(C(F)(F)F)cc1)NC(=O)c1ccc(C#N)cc1 (centres undefined) was read as PfHsp90 yeast 2 9, SUMO Mot1 rescue 7, tim10-1 inh -8, tim23-1 inh 1 and TIM10 inh -2.
For CC1CCCN(S(=O)(=O)c2ccc(C(=O)Nc3nnc(-c4ccccn4)o3)cc2)C1 (centres undefined) the results were PfHsp90 yeast 2 -18, SUMO Mot1 rescue 57, tim10-1 inh 21, tim23-1 inh 5 and TIM10 inh 9.
CC(C)COc1ccc(C(=S)N2CCCC2)cc1 was read as PfHsp90 yeast 2 -16, SUMO Mot1 rescue 2, tim10-1 inh 9, tim23-1 inh 5 and TIM10 inh -11.
Screening O=C(NCC(=O)N1CCC2(CC1)NCCc1[nH]cnc12)c1cccc(Cl)c1 returned PfHsp90 yeast 2 -13, SUMO Mot1 rescue 386, tim10-1 inh 0, tim23-1 inh -9 and TIM10 inh -8.
`CC1=NN(Cc2ccccc2)C(=O)/C1=C\c1ccc(N(C)C)cc1` gave PfHsp90 yeast 2 7, tim10-1 inh 21, tim23-1 inh 21 and TIM10 inh 20.
Screening CCCCN1CC(COCc2ccccc2)Oc2cccc(Oc3cc(C)c(C)c(C)c3)c2S1(=O)=O (centres undefined) returned PfHsp90 yeast 2 -15.
`N#C/C(=C\c1ccc(O)c(O)c1)C(=O)N1CCc2ccccc21` gave PfHsp90 yeast 2 5, SUMO Mot1 rescue -6, tim10-1 inh 16, tim23-1 inh 26 and TIM10 inh 7.
`CN(C)S(=O)(=O)c1cccc(C(=O)Nc2ccccc2Cl)c1` gave PfHsp90 yeast 2 -8, SUMO Mot1 rescue -5, tim10-1 inh 13, tim23-1 inh 18 and TIM10 inh 12.
For COc1cccc(CN(CC(=O)NCC2CCCO2)C(=O)CCC(=O)Nc2cc(C)on2)c1 (centres undefined) the results were PfHsp90 yeast 2 -10, tim10-1 inh 6, tim23-1 inh 17 and TIM10 inh 13.
Screening Oc1ccc(-c2nccc(-c3ccc(Cl)cc3Cl)n2)cc1 returned PfHsp90 yeast 2 -54, SUMO Mot1 rescue 15, tim10-1 inh 42*, tim23-1 inh 26, TIM10 inh 37 and tim10-1 conf 34*.
`Cc1ccccc1NC(=S)c1nc2ccccc2[nH]1` gave PfHsp90 yeast 2 -57 and SUMO Mot1 rescue 16.
For Cc1cc(NC(=O)CNCC(c2ccccc2)N(C)C)c([N+](=O)[O-])cc1C (centres undefined) the results were PfHsp90 yeast 2 1, SUMO Mot1 rescue -1, tim10-1 inh 19, tim23-1 inh 9 and TIM10 inh -8.
Screening CC(=O)N1N=C(c2cccc([N+](=O)[O-])c2)OC1c1ccc(Cl)cc1Cl (centres undefined) returned SUMO Mot1 rescue 20, tim10-1 inh 40*, tim23-1 inh 35, TIM10 inh 23 and tim10-1 conf 14.
For CN(c1ccccc1)S(=O)(=O)c1ccc(NC(=O)c2nc(S(C)(=O)=O)ncc2Cl)cc1 the results were PfHsp90 yeast 2 -3, SUMO Mot1 rescue 21, tim10-1 inh 43*, tim23-1 inh 26, TIM10 inh 18 and tim10-1 conf -1.
Screening Cc1ccccc1NC(=O)CC1SC(=O)N(c2ccccc2)C1=O (centres undefined) returned PfHsp90 yeast 2 4, SUMO Mot1 rescue 103, tim10-1 inh 45*, tim23-1 inh 37, TIM10 inh 7 and tim10-1 conf 38*.
Screening CC(C)COC(=O)NCC12C=CC(O1)C1C(=O)N(c3ccc(Cl)cc3)C(=O)C12 (centres undefined) returned SUMO Mot1 rescue 140, tim10-1 inh 34, tim23-1 inh 18 and TIM10 inh 14.
COc1cccc(NC(=O)COC(=O)Cn2c(C)csc2=O)c1 was read as PfHsp90 yeast 2 -12, SUMO Mot1 rescue 0, tim10-1 inh -7, tim23-1 inh -6 and TIM10 inh -3.
`COc1cc2c(cc1OC)-c1cc(Nc3ccc(N(C)C)cc3)nc(=O)n1CC2` gave PfHsp90 yeast 2 4, SUMO Mot1 rescue -16, tim10-1 inh 1, tim23-1 inh 6 and TIM10 inh -8.
For O=C(NCc1ccccc1)C1CCCN1C(=O)Nc1ccccc1[N+](=O)[O-] (centres undefined) the results were PfHsp90 yeast 2 -25, SUMO Mot1 rescue 2, tim10-1 inh -1, tim23-1 inh -2 and TIM10 inh 1.
For O=C1CCCCC1C(Nc1ccc(Cl)cc1)c1ccccc1 (centres undefined) the results were PfHsp90 yeast 2 0, SUMO Mot1 rescue 22, tim10-1 inh 13, tim23-1 inh 39 and TIM10 inh 32.
For CC(C)(C)C(=O)N1CCN(c2nc3ccccc3s2)CC1 the results were PfHsp90 yeast 2 -1, SUMO Mot1 rescue 3, tim10-1 inh 47*, tim23-1 inh 25, TIM10 inh 2 and tim10-1 conf -9.
CC[C@@H](C)[C@H](NC(=O)OC(C)(C)C)c1nnc(S(=O)(=O)Cc2cc(C)ccc2C)o1 was read as PfHsp90 yeast 2 106*, SUMO Mot1 rescue 164, tim10-1 inh 52*, tim23-1 inh 43, TIM10 inh 35 and tim10-1 conf 57*.
For O=C(CSCc1ccccc1Cl)NNC(=S)Nc1ccccc1 the results were PfHsp90 yeast 2 12, SUMO Mot1 rescue -4, tim10-1 inh 49*, tim23-1 inh 26, TIM10 inh 28 and tim10-1 conf 43*.
c1ccc(-c2nnc3ccc(N4CCC5(CC4)OCCO5)nn23)cc1 was read as PfHsp90 yeast 2 6, SUMO Mot1 rescue 2, tim10-1 inh 43*, tim23-1 inh 27, TIM10 inh 17 and tim10-1 conf 23.
Screening CCOC(=O)c1ccc(S(=O)(=O)N2CCN(CC(=O)NC(=O)NC3CCCCC3)CC2)cc1 returned PfHsp90 yeast 2 4, SUMO Mot1 rescue 12, tim10-1 inh 44*, tim23-1 inh 11, TIM10 inh 16 and tim10-1 conf 28.
O=C1CCC(C(=O)Nc2cc(C(F)(F)F)ccc2-n2cncn2)=NN1 was read as PfHsp90 yeast 2 6, SUMO Mot1 rescue -2, tim10-1 inh 3, tim23-1 inh -23 and TIM10 inh 8.
`CCN(CC)S(=O)(=O)c1ccc2oc(C(=O)NCc3ccc(F)cc3)c(C)c2c1` gave PfHsp90 yeast 2 6, SUMO Mot1 rescue inactive, tim10-1 inh 44*, tim23-1 inh 32, TIM10 inh 32 and tim10-1 conf 39*.
